Screening data (PubChem BioAssay)
Compounds with a hit are over-represented: about 2.4% of the library has one in this group of screens.
HepG2 tox – kills HepG2 cells in TGF-b inhibitor counter-screen. HepG2 CAGA-GFP viability, ATP luminescence, 18 h. Potency, µM (titrated, usually from 46.1 µM), usual class: cytotoxic. 410,000 tested, 0.76% active. AID 588856
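HepG2 CAGA-GFP cells (1000/well, DMEM with 1% FBS) received compound, then TGF-beta at 500 pg/mL final, and were incubated 18 hours at 37 degrees C. Viability was read by CellTiter-Glo luminescence. Media-only wells were set as complete cell-killing and DMSO as no toxicity.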
ATXN2 expr inh – reduces ATXN2 reporter expression in HEK-293 cells | HEK-293 ATXN2-luciferase reporter, luminescence, 24 h | Potency, µM (top dose mostly 57 µM), most hits filed as inhibitors | 360,000 tested, 0.72% active; also: nearly all actives have a fitted effect of over 55% in size
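ATXN2-luciferase reporter cells (luciferase flanked by upstream and downstream ATXN2 gene portions) were treated 24 h at 37 °C with compounds at up to 57 uM. SteadyGlo luminescence gave expression; GF-AFC fluorescence gave viability.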
Anesthetic bind – binds horse apoferritin like a general anesthetic; Potency, µM (top dose mostly 77.5 µM), most hits filed as inhibitors; P02791; AID 485281; apoferritin/1-aminoanthracene competitive binding, fluorescence; 350,000 tested, 0.074% active; also: nearly all actives have a fitted effect of over 20% in size
Target sequence (P02791 2-175 limits assumed): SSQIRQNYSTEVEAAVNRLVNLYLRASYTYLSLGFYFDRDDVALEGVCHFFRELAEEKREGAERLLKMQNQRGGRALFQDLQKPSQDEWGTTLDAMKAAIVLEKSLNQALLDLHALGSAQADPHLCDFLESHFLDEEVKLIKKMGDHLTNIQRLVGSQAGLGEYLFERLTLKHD
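Steps: apoferritin (10 uM) was premixed with half-saturated 1-AMA in PBS, compounds were pin-transferred, plates stood 10 min at room temperature, fluorescence was read at 380/535 nm, and curves were fitted with a Hill equation.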
TGFb SMAD3 inh – TGF-b pathway inhibition | HepG2 CAGA-GFP TGF-b/SMAD3 reporter, GFP fluorescence, 18 h; TGF-beta stimulated, 500 pg/mL final | Potency, µM (highest dose often 46.1 µM), usual class: inhibitors | 410,000 tested, 1.2% active | AID 588855; also: nearly all actives have a fitted effect of over 65% in size
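Using HEPG2 CAGA-GFP reporter cells at 1000 cells/well, we pinned test compounds, stimulated with recombinant TGF-beta (500 pg/mL final) and measured total well GFP after 18 h.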
ATXN viability – cell viability loss in ATXN counter-screen; S2 cells (HEK-293 line with an ATXN2-luciferase reporter) viability, CellTiter-Fluor protease fluorescence, 24 h; Potency, µM (doses to about 56.7 µM), usual class: cytotoxic; 400,000 tested, 0.49% active; also: nearly all actives have a fitted effect of over 40% in size
Large screens that a line does not name were inactive. Calls follow the shape of the dose curve; as a rule, active = well fitted curve in the direction sought with a large enough effect; inconclusive = small, poorly fitted or top-dose-only effect, or another doubt; inactive = no such curve, though single readings can be large; an effect the other way counts as inactive or inconclusive.

COc1ccc(CN(C)C(=O)/C=C/c2ccc(S(=O)(=O)N3CCCCCC3)cc2)cc1	TGFb SMAD3 inh inconclusive (no result: Anesthetic bind)
CC1=NN(C(N)=S)C(=O)C1N=Nc1cccc(C)c1 (stereo not drawn)	TGFb SMAD3 inh 1.8µM (no result: ATXN2 expr inh)
Nc1ccc(C(=O)OCCCc2nc3ccccc3[nH]2)cc1	HepG2 tox 10µM
Cc1ccc(SCCN2CCC(NC(=O)OCc3ccccc3)CCC2=O)cc1 (stereo not drawn)	none
O=C(N/N=C/c1ccc(O)cc1O)c1ccncc1	ATXN2 expr inh 22µM
CCC(C(=O)N1CCCCCC1)n1nc(C)n2c(cc3occc32)c1=O (stereo not drawn)	none
COCCN1C(=O)C(CC(=O)Nc2ccc(C(C)=O)cc2)SC1=Nc1ccccc1 (stereo not drawn)	Anesthetic bind inconclusive
Oc1[nH]c2ccccc2c1N=Nc1ccccn1	none (no result: Anesthetic bind)
COc1ccc2c(CNCc3cccs3)c(C(=O)O)n(Cc3ccc(F)cc3Cl)c2c1	TGFb SMAD3 inh inconclusive
COc1ccc(Cl)c(Cn2cnc3c(cnn3C(C)(C)C)c2=O)c1	none (no result: ATXN2 expr inh, Anesthetic bind, ATXN viability)
CCCCn1c(N)c(N(CC(C)C)C(=O)CSCc2c(C)noc2C)c(=O)[nH]c1=O	none (no result: Anesthetic bind)
O=C(N[C@H]1CCC(=O)N(CCSc2ccc(Br)cc2)CC1)OCc1ccccc1	ATXN2 expr inh inconclusive, TGFb SMAD3 inh 7.1µM, ATXN viability 28µM (no result: Anesthetic bind)
COc1ccc(C(=O)Nc2ccccc2C(=O)N/N=C/c2ccccn2)cc1OC	ATXN2 expr inh 28.2µM, TGFb SMAD3 inh inconclusive
CCOc1ccc(C(=O)c2cn(Cc3ccc(Cl)cc3)c3cc(OC)c(OC)cc3c2=O)cc1	TGFb SMAD3 inh inconclusive, ATXN viability 16µM
COc1ccc(NC(=O)/C(Cl)=C(/Cl)S(=O)(=O)Cc2ccccc2)cn1	HepG2 tox 6.3µM, ATXN2 expr inh 13µM, Anesthetic bind inconclusive, TGFb SMAD3 inh inconclusive, ATXN viability 14µM
CC1(C)N=C(c2ccc(F)cc2)C(=O)N1CC(=O)Nc1ccccc1Cl	none (no result: ATXN2 expr inh, TGFb SMAD3 inh, ATXN viability)
O=C(CCl)NCCCCCCCCCNC(=O)CCl	TGFb SMAD3 inh inconclusive, ATXN viability 10µM
Cc1ccc(Cn2ccnc2SCC(=O)Nc2nc3ccccc3s2)cc1	Anesthetic bind inconclusive, TGFb SMAD3 inh 11.2µM (no result: ATXN2 expr inh, ATXN viability)
CCSc1ncc(Cl)c(C(=O)Nc2ccc(S(=O)(=O)N3CCCCC3CC)cc2)n1 (stereo not drawn)	Anesthetic bind inconclusive
S=C(NCCCc1cnc[nH]1)NCCCN(Cc1ccc(Cl)cc1)c1ncc(Br)cn1	TGFb SMAD3 inh 18µM (no result: ATXN2 expr inh, Anesthetic bind, ATXN viability)
CC1(C)OC(C(O)(c2cc(C(F)(F)F)cc(C(F)(F)F)c2)c2cc(C(F)(F)F)cc(C(F)(F)F)c2)C(C(O)(c2cc(C(F)(F)F)cc(C(F)(F)F)c2)c2cc(C(F)(F)F)cc(C(F)(F)F)c2)O1 (stereo not drawn)	none (no result: HepG2 tox, ATXN2 expr inh, TGFb SMAD3 inh, ATXN viability)
CSc1ccc(C(=O)N2CCc3c(cnc(C)c3CNC(=O)c3cncs3)C2)cc1	none (no result: HepG2 tox, ATXN2 expr inh, Anesthetic bind, TGFb SMAD3 inh)
COc1cccc(/C=C/C(=O)OCC(=O)c2c(N)n(C)c(=O)n(C)c2=O)c1	ATXN viability inconclusive (no result: Anesthetic bind)
CCOCCCN1C(=O)c2[nH]nc(-c3ccccc3O)c2C1c1ccc(CC)cc1 (stereo not drawn)	HepG2 tox 17.8µM, TGFb SMAD3 inh inconclusive, ATXN viability inconclusive
COc1ccc(-c2ccoc2)cc1C1C2C=CCC(C)C2C(=O)N1Cc1ccccc1 (stereo not drawn)	Anesthetic bind inconclusive, TGFb SMAD3 inh 16µM (no result: ATXN2 expr inh, ATXN viability)
Oc1ccc(Nc2nc3ccccc3nc2Nc2ccc(O)cc2)cc1	ATXN2 expr inh inconclusive, TGFb SMAD3 inh 11µM, ATXN viability inconclusive
Cc1c(Cl)cccc1NC(=O)c1ccc2c(c1)CCCN2S(C)(=O)=O	ATXN viability inconclusive
CC(=Cc1ccccc1)C=C1SC(=S)N(CC(=O)O)C1=O	none (no result: HepG2 tox, Anesthetic bind, TGFb SMAD3 inh, ATXN viability)
COc1ccc2[nH]c(C)c(CCNC(=S)Nc3cc(C)ccc3C)c2c1	none
CS(=O)(=O)c1ccc2nc(NC(=O)c3cccc(NS(=O)(=O)c4ccc(F)c(F)c4)c3)sc2c1	TGFb SMAD3 inh 18µM
O=C(N/N=C/c1ccc(Cl)cc1Cl)c1ccncc1	ATXN viability inconclusive (no result: ATXN2 expr inh)
Cc1ccc(C)c(C(=O)N2CCC(c3nc4c(nnn4Cc4ccccc4)c(=O)[nH]3)CC2)c1	TGFb SMAD3 inh 11µM
CC(=O)O[C@H]1C[C@@H]2CC[C@H]3[C@H]4C[C@H]([N+]5(C)CCCCC5)[C@@H](OC(C)=O)[C@@]4(C)CC[C@@H]3[C@@]2(C)C[C@H]1N1CCCCC1	none (no result: HepG2 tox, Anesthetic bind, TGFb SMAD3 inh, ATXN viability)
CC(=O)O[C@H]1C(=O)[C@@]2(C)[C@H]([C@H](OC(=O)c3ccccc3)[C@]3(O)C[C@H](OC(=O)[C@H](O)C(NC(=O)c4ccccc4)c4ccccc4)C(C)=C1C3(C)C)[C@]1(OC(C)=O)CO[C@@H]1C[C@@H]2O (stereo partly drawn)	TGFb SMAD3 inh inconclusive, ATXN viability inconclusive
C=CS(=O)(=O)O	none (no result: HepG2 tox, ATXN2 expr inh, Anesthetic bind, TGFb SMAD3 inh)
